Test systems include NCI-H23 lung; NCI-H226 lung; NCI-H322M lung; HOP-62 NSCLC; NCI-H460 lung; HOP-92 NSCLC; NCI-H522 lung; A549/ATCC NSCLC; 786-0 renal; COLO 205 colon; DU-145 prostate; K-562 leukemia; MALME-3M melanoma; MDA-MB-231 breast; RXF 393 renal; SF-268 CNS; SF-295 CNS; SF-539 CNS; UACC-257 melanoma; M14 melanoma.
Common to all, as to experiment: NCI-60 one-dose screen, 48 h (100 = growth as untreated, 0 = no growth, -100 = all killed)
Conditions in all cases: 10 µM unless noted

For seven molecules, growth results are on record in PubChem BioAssay (NCI).

Each structure is given as a SMILES string. The panel holds about 83,000 compounds, 20% with a hit somewhere; the sample as a whole holds those more often.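 The endpoint reported here, percent growth, reads 100 for growth as untreated, 0 for no net growth and -100 for all cells dead.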 A number with no mark means an inactive call. Active and inactive are the calls of the source. How the source made its calls: active means growth percent below 10; inactive means the rest.

`COc1ccc(Oc2ccc(/C=C/C(=O)c3ccc(OC)c(OC)c3)cc2)cc1`: the growth was 83.7% in the assay with NCI-H23 lung; 90.9% in the assay with NCI-H226 lung; 86.7% in the assay on NCI-H322M lung; 118% in the assay with HOP-62 NSCLC; 93.9% in the assay with NCI-H460 lung; 83.7% with HOP-92 NSCLC. Besides, the growth in the assay with NCI-H522 lung is 57.4%; in the assay with A549/ATCC NSCLC, 81.8%; in the assay on 786-0 renal it was 103%; in the assay on COLO 205 colon, 91.9%; in the assay with DU-145 prostate, 76.6%; in the assay on K-562 leukemia, 66%. The growth is 92.9% with MALME-3M melanoma; 94.3% with MDA-MB-231 breast; 101% in the assay on RXF 393 renal; 97.1% in the assay on SF-268 CNS; 87% with SF-295 CNS; 100% with SF-539 CNS. The growth in the assay with UACC-257 melanoma was 78.6%; in the assay with M14 melanoma, 92.9%.
As for `COc1cc(C=Nc2oc(-c3ccccc3)c(-c3ccccc3)c2C#N)cc(CN2CCCC2)c1O`, the growth was 94.8% with NCI-H23 lung; 93.7% in the assay with NCI-H226 lung; 103% in the assay on NCI-H322M lung; 94% in the assay on HOP-62 NSCLC; 102% with NCI-H460 lung; 85.6% in the assay with HOP-92 NSCLC. The growth in the assay with NCI-H522 lung is 85.8%; in the assay with A549/ATCC NSCLC, 94.4%; in the assay with 786-0 renal, 99.3%; in the assay with COLO 205 colon it was 114%; in the assay with DU-145 prostate, 108%; with K-562 leukemia it was 94.4%. Moreover, the growth in the assay with MALME-3M melanoma is 117%; in the assay on MDA-MB-231 breast it was 95.7%; in the assay with RXF 393 renal it was 111%; in the assay on SF-268 CNS, 96.4%; with SF-295 CNS, 98.5%; with SF-539 CNS it was 95.1%. The values for the growth in the assay with UACC-257 melanoma and in the assay on M14 melanoma were 107% and 100%, respectively.
For the molecule `CC(=O)c1sc(-c2ccc(F)cc2)cc1O`, the growth with NCI-H23 lung was 96.4%; with NCI-H226 lung it was 103%; with NCI-H322M lung, 98.3%; in the assay on HOP-62 NSCLC, 111%; with NCI-H460 lung it was 108%; in the assay on HOP-92 NSCLC, 102%. Besides, the growth in the assay with NCI-H522 lung is 99.2%; in the assay with A549/ATCC NSCLC, 97.2%; with 786-0 renal, 96.7%; with COLO 205 colon, 116%; with DU-145 prostate it was 97.7%; in the assay with K-562 leukemia, 88.5%. Further, the growth with MALME-3M melanoma is 99%; with MDA-MB-231 breast it was 127%; in the assay with RXF 393 renal it was 111%; in the assay with SF-268 CNS, 97.2%; in the assay with SF-295 CNS, 105%; in the assay with SF-539 CNS it was 114%. For the same molecule, the growth is 100% in the assay on UACC-257 melanoma and 95.1% in the assay with M14 melanoma.
For the molecule `COc1ccc(C/C(C)=C(\c2ccc(O)cc2)c2ccc(OCCN3CCCCC3)cc2)cc1`, the growth with NCI-H23 lung is 90.1%; with NCI-H226 lung, 103%; in the assay with NCI-H322M lung it was 93.8%; in the assay with HOP-62 NSCLC, 95.6%; in the assay with NCI-H460 lung, 72.6%; with HOP-92 NSCLC it was 72.3%. The growth in the assay with NCI-H522 lung was 87.7%; in the assay with A549/ATCC NSCLC it was 79.2%; in the assay with 786-0 renal, 76.8%; in the assay with COLO 205 colon, 89.4%; in the assay on DU-145 prostate it was 90.8%; with K-562 leukemia, 22.8%. For the same molecule, the growth in the assay on MALME-3M melanoma is 87.6%; in the assay with MDA-MB-231 breast, 104%; in the assay with RXF 393 renal, 79.9%; in the assay with SF-268 CNS it was 81.7%; in the assay with SF-295 CNS, 98.8%; in the assay on SF-539 CNS it was 83%. Besides, the growth in the assay on UACC-257 melanoma is 110%; with M14 melanoma, 40.4%.
With `CC[C@@H](C(=O)[C@@H](C)[C@@H](O)[C@H](C)[C@@H]1O[C@@H]([C@@H](CC)C(=O)ONC(=O)c2ccccc2O)CC[C@@H]1C)C1O[C@]2(C=CC(=O)[C@]3(CC[C@@](C)([C@H]4CC[C@](O)(CC)[C@H](C)O4)O3)O2)[C@H](C)C[C@@H]1C` (stereo not given in full), the growth in the assay with NCI-H23 lung was 23.1%; in the assay with NCI-H226 lung, 52.7%; in the assay with NCI-H322M lung, 70%; in the assay with HOP-62 NSCLC it was 58.3%; in the assay with NCI-H460 lung, 33.5%; in the assay with HOP-92 NSCLC, 37.3%. The growth in the assay on NCI-H522 lung is 23.9%; with A549/ATCC NSCLC, 23.8%; in the assay on 786-0 renal, 61.7%; in the assay with COLO 205 colon, 11.6%; in the assay with DU-145 prostate it was 40.3%; in the assay on K-562 leukemia it was 28.6%. Besides, the growth with MALME-3M melanoma is 4.34% (active); in the assay with MDA-MB-231 breast it was 50.9%; with RXF 393 renal, 35.2%; with SF-268 CNS it was 54.2%; in the assay on SF-295 CNS, 44.7%; in the assay with SF-539 CNS it was 27.5%. Also, the growth was 38.3% in the assay on UACC-257 melanoma and 63.6% in the assay with M14 melanoma.
For `CN(C)CCC(=O)C1CC1`, the growth was 97% in the assay with NCI-H23 lung; 102% in the assay on NCI-H226 lung; 98.4% with NCI-H322M lung; 91.2% in the assay on HOP-62 NSCLC; 103% with NCI-H460 lung; 101% with HOP-92 NSCLC. Besides, the growth was 97.1% in the assay on NCI-H522 lung; 103% with A549/ATCC NSCLC; 99.4% with 786-0 renal; 112% in the assay on COLO 205 colon; 111% in the assay with DU-145 prostate; 102% in the assay with K-562 leukemia. Moreover, the growth is 102% with MALME-3M melanoma; 103% in the assay on MDA-MB-231 breast; 104% with RXF 393 renal; 102% with SF-268 CNS; 116% in the assay with SF-295 CNS; 107% in the assay on SF-539 CNS. The growth was 91.7% in the assay on UACC-257 melanoma and 104% in the assay with M14 melanoma.
Regarding `C#CCOc1ccc2nc(CCl)c(Cl)c(Nc3cccc(C(F)(F)F)c3)c2c1`, the growth is 87.8% with NCI-H23 lung; 84.7% with NCI-H226 lung; 98.1% in the assay on NCI-H322M lung; 93% in the assay on HOP-62 NSCLC; 105% in the assay on NCI-H460 lung; 94.6% with HOP-92 NSCLC. For the same molecule, the growth in the assay with NCI-H522 lung is 36.4%; in the assay on A549/ATCC NSCLC, 94.7%; in the assay on 786-0 renal it was 76%; in the assay with COLO 205 colon, 80%; in the assay on DU-145 prostate, 72%; in the assay with K-562 leukemia, 38.8%. Also, the growth with MALME-3M melanoma was 59.5%; with MDA-MB-231 breast it was 55%; with RXF 393 renal, 84.1%; with SF-268 CNS it was 85.3%; in the assay on SF-295 CNS it was 88%; with SF-539 CNS, 104%. The growth in the assay with UACC-257 melanoma is 93.7%; in the assay on M14 melanoma, 81.4%.
